Measurements published in PubChem BioAssay.
Active and inactive are the calls of the source. Unless noted, how the calls were made is not given here.

Experiments:
[1] = anti-His antibody binders, primary screen, artefact control for SMM control protein annotation, biochemical, small-molecule microarray, 635 nm fluorescence (AID 1128); conditions: anti-His Alexa647 antibody binding, higher = more signal;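 further: score merges feature fluorescence with signal-to-noise for each printed compound spot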
[2] = system: Human papillomavirus type 1a E7 protein (residues 1-88); assay: HPV1a E7 small-molecule binders, primary screen, biochemical, small-molecule microarray, residues 1-88, 635 nm (AID 1129); conditions: small-molecule microarray binding, fluorescence 635 nm; higher = more signal
[3] = target: Focal adhesion kinase 1 (Homo sapiens) (UniProt Q05397); assay: small-molecule microarray binders of FAK, primary screen, biochemical, 635/667 nm fluorescence, BSA, DTT (AID 1130); conditions: PTK2 binding, 635 nm fluorescence, higher = more signal;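 further: composite of spot emission at 667 nm and signal to noise over triplicate slides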
Focal adhesion kinase 1 (Homo sapiens), sequence (Q05397 whole entry, looked up): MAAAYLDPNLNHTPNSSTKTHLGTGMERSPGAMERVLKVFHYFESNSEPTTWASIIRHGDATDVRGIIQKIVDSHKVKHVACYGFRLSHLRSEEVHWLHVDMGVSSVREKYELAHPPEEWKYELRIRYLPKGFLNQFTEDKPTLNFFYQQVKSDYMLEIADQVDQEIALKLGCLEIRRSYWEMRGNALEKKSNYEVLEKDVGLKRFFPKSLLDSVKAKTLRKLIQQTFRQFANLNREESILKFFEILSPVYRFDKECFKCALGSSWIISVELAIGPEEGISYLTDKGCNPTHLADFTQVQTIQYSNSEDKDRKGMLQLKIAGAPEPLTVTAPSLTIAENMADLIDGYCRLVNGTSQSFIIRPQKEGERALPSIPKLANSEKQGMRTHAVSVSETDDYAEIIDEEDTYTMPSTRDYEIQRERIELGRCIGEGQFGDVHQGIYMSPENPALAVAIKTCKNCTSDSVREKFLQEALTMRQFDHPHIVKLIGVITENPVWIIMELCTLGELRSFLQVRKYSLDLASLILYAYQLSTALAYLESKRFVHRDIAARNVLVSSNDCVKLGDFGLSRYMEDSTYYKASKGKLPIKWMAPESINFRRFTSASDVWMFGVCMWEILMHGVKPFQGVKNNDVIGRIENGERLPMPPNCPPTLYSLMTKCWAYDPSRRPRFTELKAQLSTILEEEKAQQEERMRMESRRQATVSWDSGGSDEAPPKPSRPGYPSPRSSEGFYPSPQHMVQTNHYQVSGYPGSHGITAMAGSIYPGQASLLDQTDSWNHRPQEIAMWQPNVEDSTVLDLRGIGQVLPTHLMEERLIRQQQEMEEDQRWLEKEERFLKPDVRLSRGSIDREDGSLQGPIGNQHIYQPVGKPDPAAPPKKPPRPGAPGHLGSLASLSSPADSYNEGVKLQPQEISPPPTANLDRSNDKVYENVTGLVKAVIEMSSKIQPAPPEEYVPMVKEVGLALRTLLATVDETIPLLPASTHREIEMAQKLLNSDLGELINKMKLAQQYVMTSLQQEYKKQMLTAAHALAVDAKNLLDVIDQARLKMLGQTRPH

[4] = system: Fibrinogen (Alexa647-labelled); assay: fibrinogen binders on compound microarrays, profiling panel, artefact control for SMM control-protein annotation, biochemical, small-molecule microarray, 635/667 nm fluorescence (AID 1131); conditions: fibrinogen-A647 binding fluorescence, higher = more signal;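 further: z-score merges 667 nm fluorescence with per-spot signal-to-noise over triplicate slides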
[5] = target: Follistatin (Homo sapiens) (UniProt P19883); assay: follistatin binders on small-molecule microarrays, primary screen, biochemical, small-molecule microarray, 635/667 nm fluorescence (AID 1132); conditions: FST binding, 635 nm fluorescence, higher = more signal
Follistatin (Homo sapiens), sequence (P19883 whole entry, looked up): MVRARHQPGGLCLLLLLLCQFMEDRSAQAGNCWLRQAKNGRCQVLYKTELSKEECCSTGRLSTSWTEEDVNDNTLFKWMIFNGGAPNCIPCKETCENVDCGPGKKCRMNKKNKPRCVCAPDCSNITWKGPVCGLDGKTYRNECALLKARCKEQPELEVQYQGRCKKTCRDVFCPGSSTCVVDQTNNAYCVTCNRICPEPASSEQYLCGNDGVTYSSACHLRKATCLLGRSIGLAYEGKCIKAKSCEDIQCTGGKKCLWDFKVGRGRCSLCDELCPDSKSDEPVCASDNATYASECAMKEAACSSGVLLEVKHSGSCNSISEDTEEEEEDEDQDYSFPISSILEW

[6] = target: Fibroblast growth factor 2 (Homo sapiens) (UniProt P09038); assay: FGF2 binders on small-molecule microarrays, primary screen, biochemical, small-molecule microarray, 635/667 nm fluorescence (AID 1133); conditions: small-molecule microarray binding, FGF2, fluorescence 635/667; higher = more signal
Fibroblast growth factor 2 (Homo sapiens), sequence (P09038 whole entry, looked up): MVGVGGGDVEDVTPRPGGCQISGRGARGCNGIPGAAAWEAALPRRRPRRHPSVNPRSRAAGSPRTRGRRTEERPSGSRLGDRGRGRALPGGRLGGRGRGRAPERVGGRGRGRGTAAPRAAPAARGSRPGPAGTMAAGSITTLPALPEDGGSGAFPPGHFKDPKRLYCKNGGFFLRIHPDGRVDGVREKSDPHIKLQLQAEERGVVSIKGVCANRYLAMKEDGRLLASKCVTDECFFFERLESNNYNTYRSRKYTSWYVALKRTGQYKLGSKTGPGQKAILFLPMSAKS

[7] = mitochondrial membrane potential change in A549 cells, profiling panel, cell-based, JC-1 fluorescence, basal, 24 h, 100 nL (AID 1138); conditions: higher = more signal;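 further: A549 lung adenocarcinoma cells under basal conditions with no added stimulus; test concentration not given here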
Lefty1 = Lefty1 binders on small-molecule microarrays, primary screen, biochemical, small-molecule microarray, 635/667 nm fluorescence (AID 1139); conditions: small-molecule microarray binding, fluorescence 635/667; higher = more signal
[8] = system: wheat germ agglutinin (Triticum aestivum), Alexa647-labelled; assay: wheat germ agglutinin binders on compound microarrays, profiling panel, artefact control for SMM control-protein annotation, biochemical, small-molecule microarray, 635/667 nm fluorescence (AID 1140); conditions: WGA-A647 binding, 635 nm fluorescence, higher = more signal;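 further: score merges 667 nm feature emission with signal to noise over triplicate slides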
[9] = target: Luciferin 4-monooxygenase (Photinus pyralis) (UniProt P08659); assay: firefly luciferase enzyme inhibitors, primary screen, biochemical, luminescence, purified enzyme, 2006 set (AID 1141); conditions: SteadyGlo luminescence, 30 min, higher = more signal, called active from +8 up or from −8 down;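 further: cell-free assay with purified firefly luciferase at 100 ng per well in PBS; test concentration not given here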
Luciferin 4-monooxygenase (Photinus pyralis), sequence (P08659 whole entry, looked up): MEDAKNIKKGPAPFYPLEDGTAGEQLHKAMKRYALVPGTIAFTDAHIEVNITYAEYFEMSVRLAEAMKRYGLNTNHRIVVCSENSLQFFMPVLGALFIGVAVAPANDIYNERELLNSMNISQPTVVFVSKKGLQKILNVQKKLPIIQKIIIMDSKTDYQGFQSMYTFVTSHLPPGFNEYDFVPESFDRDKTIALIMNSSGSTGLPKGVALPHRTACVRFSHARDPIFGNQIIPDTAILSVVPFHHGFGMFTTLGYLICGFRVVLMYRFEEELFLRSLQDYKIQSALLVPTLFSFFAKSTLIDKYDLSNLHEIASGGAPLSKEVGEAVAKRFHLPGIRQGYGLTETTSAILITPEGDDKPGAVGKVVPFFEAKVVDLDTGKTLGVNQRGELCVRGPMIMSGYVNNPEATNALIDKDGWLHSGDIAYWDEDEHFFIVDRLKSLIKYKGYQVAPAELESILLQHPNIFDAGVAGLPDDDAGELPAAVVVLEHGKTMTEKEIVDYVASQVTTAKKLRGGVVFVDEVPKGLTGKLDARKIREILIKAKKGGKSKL

[10] = system: Wnt5a (protein binding on small-molecule microarray); assay: Wnt5a binders on small-molecule microarray, primary screen, biophysical, 635/667 nm fluorescence (AID 1142); conditions: 635 nm fluorescence, higher = more signal;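 further: fluorescence read at 667 nm with signal to noise per printed feature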
[11] = cell viability in Huh7 cells, primary screen, cytotoxicity control for HCV replication inhibitor project, CellTiter-Glo luminescence, basal, 48 h (AID 1143); conditions: Huh7 HCV replicon, higher = more signal, called active from +8 up or from −8 down;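 further: Huh7 hepatoma cells carrying a hepatitis C replication reporter with no stimulus; test concentration not given here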
[12] = P. aeruginosa biofilm formation inhibitors, primary screen, PAO1 strain, BacTiter-Glo luminescence, LB-PBS (AID 1144); conditions: 12 h, higher = more signal
[13] = CREB reporter modulators without forskolin, primary screen, cell-based, PC12, CRE-LacZ reporter, unstimulated (AID 1145); conditions: no forskolin, luminescence, 4.5 h, higher = more signal, called active from +8 up or from −8 down
[14] = CREB reporter modulators under forskolin, primary screen, cell-based, PC12, CRE-LacZ reporter, forskolin-stimulated (AID 1146); conditions: luminescence, 4.5 h, higher = more signal, called active from +8 up or from −8 down;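 further: PC12 cells with 6xCRE LacZ reporter stimulated by forskolin 10 µM; beta-galactosidase reporter signal reflecting CREB driven transcription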
[15] = target: Streptavidin (Streptomyces avidinii) (UniProt P22629); assay: streptavidin binders on small-molecule microarray, primary screen, artefact control for SMM compound annotation, biophysical, 635/667 nm fluorescence (AID 1147); conditions: streptavidin binding, higher = more signal;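 further: signal reflects streptavidin binding to arrayed compounds as a control protein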
Streptavidin (Streptomyces avidinii), sequence (P22629 whole entry, looked up): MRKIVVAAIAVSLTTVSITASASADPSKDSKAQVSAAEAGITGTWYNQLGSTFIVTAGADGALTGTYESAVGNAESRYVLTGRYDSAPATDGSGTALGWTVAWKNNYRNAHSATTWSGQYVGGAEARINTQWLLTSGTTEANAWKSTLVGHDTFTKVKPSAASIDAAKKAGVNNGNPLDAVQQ

[16] = small-molecule binders of probe aInhba, primary screen, biochemical, small-molecule microarray, 635/667 nm fluorescence (AID 1148); conditions: higher = more signal;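 further: score merges 667nm spot fluorescence with signal-to-noise for antibody binding to printed compounds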
Torsin-1A (Homo sapiens) [17] = target: Torsin-1A (Homo sapiens) (UniProt O14656); assay: torsin A binders from cell lysate, primary screen, small-molecule microarray, wild-type, 635/667 nm (AID 1149); conditions: COS7 hTOR1A-WT lysate, 635 nm fluorescence, higher = more signal
Torsin-1A (Homo sapiens), sequence (O14656 whole entry, looked up): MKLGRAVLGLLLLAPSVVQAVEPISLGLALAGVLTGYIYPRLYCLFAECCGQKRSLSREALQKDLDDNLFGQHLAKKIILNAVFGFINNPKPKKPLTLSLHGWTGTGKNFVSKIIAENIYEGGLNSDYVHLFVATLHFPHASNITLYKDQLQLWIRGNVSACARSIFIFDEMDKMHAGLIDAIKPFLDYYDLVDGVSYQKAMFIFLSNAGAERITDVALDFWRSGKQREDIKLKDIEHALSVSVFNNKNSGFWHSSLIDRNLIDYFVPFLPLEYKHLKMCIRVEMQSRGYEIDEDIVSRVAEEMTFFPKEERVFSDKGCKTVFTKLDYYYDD

Torsin-1A (Homo sapiens) [18] = target: Torsin-1A (Homo sapiens) (UniProt O14656); assay: small-molecule binders of mutant TOR1A in lysate, primary screen, cell lysate, small-molecule microarray, COS7 lysate, 635/667 nm fluorescence (AID 1150); conditions: COS7 hTOR1A mutant lysate, 635 nm fluorescence, higher = more signal;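 further: score pools 667 nm emission and signal to noise measuring lysate protein binding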
[19] = system: Sonic hedgehog protein (Shh); assay: small-molecule binders of Shh protein, primary screen, biochemical, small-molecule microarray, 635/667 nm fluorescence (AID 1151); conditions: small-molecule microarray binding, 635 nm fluorescence; higher = more signal;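 further: Shh protein binding to compounds spotted on small-molecule microarray slides; score combines spot fluorescence intensity with signal-to-noise across triplicate slides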

| SMILES | composite z-score [1] | composite z-score [2] | composite z-score [3] | composite z-score [4] | composite z-score [5] | composite z-score [6] | z-score [7] | composite z-score (Lefty1) | composite z-score [8] | z-score [9] | composite z-score [10] | z-score [11] | z-score [12] | z-score [13] | z-score [14] | composite z-score [15] | composite z-score [16] | composite z-score (Torsin-1A (Homo sapiens) [17]) | composite z-score (Torsin-1A (Homo sapiens) [18]) | composite z-score [19] |
| --- | --- | --- | --- | --- | --- | --- | --- | --- | --- | --- | --- | --- | --- | --- | --- | --- | --- | --- | --- | --- |
| COc1ccc(O[C@H]2C=C[C@@H](c3ccccc3)O[C@@H]2CON=C[C@@H](C)[C@H](OCc2ccccc2)C(C)C)cc1 | 0.901 | -1.26 | -0.302 | -1.41 | -0.675 | -0.76 | 1.96 | -0.214 | 0.12 | 0.0017 (inactive) | -0.426 | -0.149 (inactive) | 0.531 (inactive) | -0.971 (inactive) | 0.367 (inactive) | -0.567 | -0.21 | -1.53 | -0.91 | -0.071 |
| COCC1=C2[C@@H](CCc3ccccc3)OB(O)C[C@@H]2n2c(=O)n(-c3ccccc3)c(=O)n2C1 | 0.241 | -0.028 | -0.0493 | -0.434 | 0.133 | 0.506 | 0.581 | 0.336 | -0.228 | -1.19 (inactive) | 0.102 | -0.405 (inactive) | 0.523 (inactive) | 2.22 (inactive) | -0.714 (inactive) | -0.324 | -0.082 | -0.0531 | -0.066 | 0.966 |
| CCOC(=O)[C@H](Cc1ccccc1)NC(=O)CCC1CC(OC(=O)NCCc2ccc(F)cc2)CC2(CCCC(COC(=O)NCC(c3ccccc3)c3ccccc3)O2)O1 (stereo not given in full) | 0.999 | 0.517 | 0.111 | 0.7 | 0.831 | 0.563 | 0.597 | 0.68 | 0.554 | 0.715 (inactive) | 0.0879 | -0.792 (inactive) | 0.338 (inactive) | 0.286 (inactive) | 1.23 (inactive) | 0.388 | -0.248 | -0.0715 | 0.656 | 0.719 |
| CC(C)=CCCC(C)=CCON=C1C[C@@H](O)[C@@H](O)[C@@H]2[C@@H]3C(=O)N(C[C@@H]4CCCO4)C(=O)[C@@H]3CC[C@@H]12 | 0.875 | 1.13 | 0.121 | 0.971 | 1.06 | 1.07 | -0.26 | 1.26 | 0.59 | 0.722 (inactive) | 0.311 | -0.678 (inactive) | 0.518 (inactive) | -0.659 (inactive) | -0.227 (inactive) | -0.0996 | -0.0933 | 2.06 | 2.01 | 1.73 |
| CCOC(=O)[C@H](CC(C)C)NC(=O)CCC1CC(OC(=O)NCCc2ccc(F)cc2)CC2(CCCC(COC(=O)NCc3ccccc3)O2)O1 (stereo not given in full) | 0.49 | 1.17 | 0.212 | 0.538 | 0.693 | 0.936 | -0.692 | 1.04 | 0.422 | 0.629 (inactive) | 0.371 | -4.31 (inactive) | -0.568 (inactive) | 0.199 (inactive) | 0.659 (inactive) | 0.255 | -0.226 | 1.47 | 0.154 | 1.86 |
| CCOC(=O)CCN1C(=O)[C@H]2[C@H]3[C@H](O)[C@H](O)CC(=NOC[C@@H](O)COCc4ccco4)[C@@H]3CC[C@H]2C1=O | 1.08 | -0.0069 | 0.144 | 0.825 | -0.977 | 0.225 | 0.928 | -0.219 | 0.0513 | 0.542 (inactive) | -0.0579 | -0.632 (inactive) | -0.35 (inactive) | 0.251 (inactive) | 0.069 (inactive) | 0.663 | -0.197 | 0.584 | -0.0032 | -0.825 |
| CC(C)(C)N1CC=CC23O[C@@H]4C=CCCOC(=O)C4[C@H]2C(=O)N(CCCCCO)[C@@H]3C1=O (stereo not given in full) | 0.373 | 0.233 | -0.441 | -1.67 | -0.435 | -0.51 | 0.678 | 0.887 | 0.671 | -0.789 (inactive) | 0.37 | -0.128 (inactive) | -0.174 (inactive) | 0.333 (inactive) | -0.329 (inactive) | -0.102 | 0.214 | 1.11 | 0.879 | 0.992 |
| COc1ccc(O[C@H]2C=C[C@@H](c3ccccc3)O[C@@H]2COC(=O)CCC(C)=NOC(C)CN2CCCCc3nc(C)c(C)cc32)cc1 (stereo not given in full) | 4.16 | -0.303 | 0.214 | -0.78 | 0.0731 | -0.442 | 0.752 | -0.214 | 0.878 | 0.731 (inactive) | -0.133 | -0.622 (inactive) | -0.28 (inactive) | -0.817 (inactive) | 0.287 (inactive) | 0.095 | -0.0719 | -0.406 | -0.489 | -0.0679 |
| COC(=O)C1=CCC(c2cccc(Cl)c2)O1 (stereo not given) | 0.192 | 0.24 | -0.126 | 0.346 | -0.399 | -0.473 | -0.816 | -0.319 | -0.455 | 1.74 (inactive) | -0.241 | -4.35 (inactive) | -1.52 (inactive) | 0.388 (inactive) | -0.551 (inactive) | -0.0713 | 0.0742 | 0.0026 | -0.58 | -0.534 |
| CCCNC(=O)OC[C@H]1O[C@H](CCON=C2[C@H]3CCn4c(=O)n(-c5ccccc5)c(=O)n4[C@H]3[C@H](O)[C@@H]3O[C@H]23)C=C[C@@H]1Oc1ccc(OC)cc1 | -0.429 | 0.281 | 0.172 | 0.297 | 0.146 | 0.409 | -0.0269 | 0.502 | 0.201 | 0.0766 (inactive) | 0.14 | -0.0238 (inactive) | 1.01 (inactive) | 0.899 (inactive) | 0.301 (inactive) | -0.28 | 0.0294 | 0.0932 | 0.565 | 0.572 |
